According to the OligoGym collection:

Molecular target: C6orf48
Test: pooled miR-30 sensor sort-seq; sequence = guide strand
Settings: shRNA
Further: reference of the scale not given here.

| Sequence | sensor-assay potency score (higher = more potent) |
| --- | --- |
| TGTCAGCAAATTCCATAGCAAG | -1.37 |
| TCACACAGGATAATACAGGAAA | -0.815 |
| TTCCATAGCAAGGAAGGAGAAC | -0.82 |
| ATATTGTGTCAGCAAATTCCAT | -1.29 |
| AGTTGCAGGAATCACTGTCTAA | -1.7 |
| TGACAGCTGCTCACACAGGATA | -1.51 |
| TTAGGATATGCCCAGCACCAGG | -1.71 |
| TAAGTTCTTAGGATATGCCCAG | -0.415 |
| TATTGTGTCAGCAAATTCCATA | -0.54 |
| TCAAGTTGCAGGAATCACTGTC | 0.907 |
| AAGTTCTTAGGATATGCCCAGC | -0.846 |
| ATAGCAAGGAAGGAGAACAGGC | -1.07 |

Molecular target: C6orf58
Test: as above
Settings: shRNA

| Sequence | sensor-assay potency score (higher = more potent) |
| --- | --- |
| TTACTGATTGTCAAGTTCGAGT | -0.967 |
| TTTCTGTACAAAGATAACCTAT | -0.334 |
| TTCTGTACAAAGATAACCTATA | -1.09 |
| TTACACCAGAATCAACCGCAGC | -1.25 |
| TAGAATAATAATCATATCTGTC | -0.538 |
| TTGGATCAGCTAATCTGCCTGT | 0.319 |
| TTTATCCACATTGTCAAGCATA | -1.01 |
| TTATATGATCTAATCAAGGTTG | -0.152 |
| TAATTCATTAATCATTTCCTGA | -0.771 |
| TATTCTGTTCATTATCTGGTGC | -0.148 |
| TATGATTTTATACATCCCCATT | -1.55 |
